Data on 7 compounds can be found in ChEMBL document CHEMBL2218924, “A broad activity screen in support of a chemogenomic map for kinase signalling research and drug discovery” (Biochem J, 2013).

For assay [1], the target named is Calcium/calmodulin-dependent protein kinase type 1 (Homo sapiens) (UniProt Q14012). The settings on record: at 1 µM.
The target is the same in assay [2]. The settings on record: at 10 µM.
In assay [3] the target is Calcium/calmodulin-dependent protein kinase type II subunit beta (Homo sapiens) (UniProt Q13554). The settings on record: at 1 µM.
Chain of Calcium/calmodulin-dependent protein kinase type II subunit beta (Homo sapiens) (Q13554 whole entry): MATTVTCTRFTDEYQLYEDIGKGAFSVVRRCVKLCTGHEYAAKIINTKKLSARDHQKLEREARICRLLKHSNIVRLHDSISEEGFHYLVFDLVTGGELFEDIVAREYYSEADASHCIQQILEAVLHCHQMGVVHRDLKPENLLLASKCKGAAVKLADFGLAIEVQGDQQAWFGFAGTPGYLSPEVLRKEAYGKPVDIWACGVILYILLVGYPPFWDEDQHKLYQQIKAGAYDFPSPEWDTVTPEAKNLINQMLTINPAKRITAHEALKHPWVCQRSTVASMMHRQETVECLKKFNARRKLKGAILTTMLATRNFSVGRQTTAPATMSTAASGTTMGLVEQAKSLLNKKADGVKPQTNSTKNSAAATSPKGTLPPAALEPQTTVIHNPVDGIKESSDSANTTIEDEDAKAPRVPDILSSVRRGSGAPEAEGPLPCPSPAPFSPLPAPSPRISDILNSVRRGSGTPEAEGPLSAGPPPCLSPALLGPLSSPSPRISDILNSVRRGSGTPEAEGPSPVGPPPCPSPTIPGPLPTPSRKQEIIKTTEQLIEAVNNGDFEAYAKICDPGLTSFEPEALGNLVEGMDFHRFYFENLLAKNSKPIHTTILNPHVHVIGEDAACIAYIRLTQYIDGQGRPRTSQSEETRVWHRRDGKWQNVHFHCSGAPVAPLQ
For assay [4] the target is unchanged. The settings on record: at 10 µM.
Assay [5] addresses Calcium/calmodulin-dependent protein kinase type II subunit gamma (Homo sapiens) (UniProt Q13555). The settings on record: at 1 µM.
For assay [6] the target is unchanged. The settings on record: at 10 µM.
Assay [7] addresses Calcium/calmodulin-dependent protein kinase type II subunit delta (Homo sapiens) (UniProt Q13557). The settings on record: at 1 µM.
For assay [8] the target is unchanged. The settings on record: at 10 µM.
Assay [9] has as its target T1, Calcium/calmodulin-dependent protein kinase type IV (Homo sapiens) (UniProt Q16566).
T1 sequence (whole entry): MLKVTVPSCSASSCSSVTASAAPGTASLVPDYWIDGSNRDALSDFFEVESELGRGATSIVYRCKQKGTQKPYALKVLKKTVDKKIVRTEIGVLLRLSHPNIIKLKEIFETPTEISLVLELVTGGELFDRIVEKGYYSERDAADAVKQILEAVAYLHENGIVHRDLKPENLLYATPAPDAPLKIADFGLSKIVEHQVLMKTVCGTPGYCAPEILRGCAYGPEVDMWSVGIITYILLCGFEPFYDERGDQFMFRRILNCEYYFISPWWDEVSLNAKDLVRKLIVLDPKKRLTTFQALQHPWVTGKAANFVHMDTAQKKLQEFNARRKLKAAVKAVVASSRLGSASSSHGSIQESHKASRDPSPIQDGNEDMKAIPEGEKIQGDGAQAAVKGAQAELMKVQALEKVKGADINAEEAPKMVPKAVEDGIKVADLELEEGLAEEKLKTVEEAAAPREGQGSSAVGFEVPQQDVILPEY
The settings on record: at 1 µM.

Assay [10] has as its target T1, Calcium/calmodulin-dependent protein kinase type IV (Homo sapiens). The settings on record: at 10 µM.
For assay [11], the target named is Death-associated protein kinase 1 (Homo sapiens) (UniProt P53355). The settings on record: at 10 µM.
Chain of Death-associated protein kinase 1 (Homo sapiens) (P53355 whole entry, looked up): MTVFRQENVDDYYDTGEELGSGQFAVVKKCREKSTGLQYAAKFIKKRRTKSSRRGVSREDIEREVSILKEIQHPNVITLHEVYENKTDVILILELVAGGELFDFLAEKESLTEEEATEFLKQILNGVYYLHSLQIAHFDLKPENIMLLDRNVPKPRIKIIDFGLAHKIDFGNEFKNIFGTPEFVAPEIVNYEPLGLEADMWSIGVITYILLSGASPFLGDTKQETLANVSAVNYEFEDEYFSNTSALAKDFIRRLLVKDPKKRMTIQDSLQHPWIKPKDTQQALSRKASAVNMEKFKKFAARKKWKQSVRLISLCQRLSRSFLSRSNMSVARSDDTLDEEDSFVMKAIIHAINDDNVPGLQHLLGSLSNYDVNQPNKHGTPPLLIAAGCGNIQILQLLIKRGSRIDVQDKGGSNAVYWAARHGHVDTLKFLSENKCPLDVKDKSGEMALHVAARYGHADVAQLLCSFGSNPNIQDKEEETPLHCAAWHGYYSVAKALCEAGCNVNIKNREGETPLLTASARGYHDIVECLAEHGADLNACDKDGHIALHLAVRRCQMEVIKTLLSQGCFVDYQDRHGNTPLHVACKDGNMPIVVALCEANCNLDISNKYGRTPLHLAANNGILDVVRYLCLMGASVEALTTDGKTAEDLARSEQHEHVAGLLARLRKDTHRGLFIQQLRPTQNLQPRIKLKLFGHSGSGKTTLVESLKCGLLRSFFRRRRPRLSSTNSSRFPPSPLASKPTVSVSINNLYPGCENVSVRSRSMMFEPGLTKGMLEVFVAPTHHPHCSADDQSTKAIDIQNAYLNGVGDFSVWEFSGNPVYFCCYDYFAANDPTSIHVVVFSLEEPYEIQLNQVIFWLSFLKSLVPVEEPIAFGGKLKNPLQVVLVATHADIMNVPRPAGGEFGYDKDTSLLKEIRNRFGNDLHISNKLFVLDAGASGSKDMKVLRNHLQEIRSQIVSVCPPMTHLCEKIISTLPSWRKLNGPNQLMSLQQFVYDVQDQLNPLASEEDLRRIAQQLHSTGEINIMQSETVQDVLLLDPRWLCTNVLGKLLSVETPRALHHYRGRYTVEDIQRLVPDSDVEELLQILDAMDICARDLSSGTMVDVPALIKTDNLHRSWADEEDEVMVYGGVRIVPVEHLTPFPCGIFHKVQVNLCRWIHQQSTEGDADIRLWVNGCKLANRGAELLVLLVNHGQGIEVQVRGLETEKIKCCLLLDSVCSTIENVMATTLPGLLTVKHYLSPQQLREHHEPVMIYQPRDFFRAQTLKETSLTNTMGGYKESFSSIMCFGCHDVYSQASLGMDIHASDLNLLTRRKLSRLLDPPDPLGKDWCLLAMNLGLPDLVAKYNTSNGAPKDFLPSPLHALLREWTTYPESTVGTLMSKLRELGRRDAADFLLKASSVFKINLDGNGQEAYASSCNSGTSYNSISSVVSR
Assay [12] addresses Death-associated protein kinase 2 (Homo sapiens) (UniProt Q9UIK4). The settings on record: at 1 µM.
Assay [13] has the same target. The settings on record: at 10 µM.
Assay [14] has as its target T2, Serine/threonine-protein kinase DCLK2 (Homo sapiens) (UniProt Q8N568).
T2 sequence (whole entry): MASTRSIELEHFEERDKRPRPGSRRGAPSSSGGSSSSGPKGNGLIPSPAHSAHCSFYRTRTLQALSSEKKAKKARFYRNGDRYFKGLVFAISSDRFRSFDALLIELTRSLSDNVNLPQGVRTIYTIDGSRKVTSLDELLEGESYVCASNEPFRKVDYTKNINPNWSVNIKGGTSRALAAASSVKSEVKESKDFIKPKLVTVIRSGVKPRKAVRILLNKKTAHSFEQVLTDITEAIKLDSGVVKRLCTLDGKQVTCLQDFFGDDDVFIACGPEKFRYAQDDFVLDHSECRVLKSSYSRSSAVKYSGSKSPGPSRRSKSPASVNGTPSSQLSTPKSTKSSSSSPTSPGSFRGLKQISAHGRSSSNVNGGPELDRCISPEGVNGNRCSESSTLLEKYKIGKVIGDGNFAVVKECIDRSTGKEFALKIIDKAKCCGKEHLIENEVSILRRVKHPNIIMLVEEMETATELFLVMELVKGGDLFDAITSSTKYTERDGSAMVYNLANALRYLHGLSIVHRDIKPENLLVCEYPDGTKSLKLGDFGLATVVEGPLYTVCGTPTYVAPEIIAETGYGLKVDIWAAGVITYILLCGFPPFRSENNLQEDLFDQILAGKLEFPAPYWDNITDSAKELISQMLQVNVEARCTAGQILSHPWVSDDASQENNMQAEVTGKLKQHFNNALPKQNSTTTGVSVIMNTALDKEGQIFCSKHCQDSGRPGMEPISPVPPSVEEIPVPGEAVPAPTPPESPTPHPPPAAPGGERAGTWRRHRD
The settings on record: at 1 µM.

The target in assay [15] is T2, Serine/threonine-protein kinase DCLK2 (Homo sapiens). The settings on record: at 10 µM.
Assay [16] addresses T3, Discoidin domain-containing receptor 2 (Homo sapiens) (UniProt Q16832).
T3 sequence (whole entry): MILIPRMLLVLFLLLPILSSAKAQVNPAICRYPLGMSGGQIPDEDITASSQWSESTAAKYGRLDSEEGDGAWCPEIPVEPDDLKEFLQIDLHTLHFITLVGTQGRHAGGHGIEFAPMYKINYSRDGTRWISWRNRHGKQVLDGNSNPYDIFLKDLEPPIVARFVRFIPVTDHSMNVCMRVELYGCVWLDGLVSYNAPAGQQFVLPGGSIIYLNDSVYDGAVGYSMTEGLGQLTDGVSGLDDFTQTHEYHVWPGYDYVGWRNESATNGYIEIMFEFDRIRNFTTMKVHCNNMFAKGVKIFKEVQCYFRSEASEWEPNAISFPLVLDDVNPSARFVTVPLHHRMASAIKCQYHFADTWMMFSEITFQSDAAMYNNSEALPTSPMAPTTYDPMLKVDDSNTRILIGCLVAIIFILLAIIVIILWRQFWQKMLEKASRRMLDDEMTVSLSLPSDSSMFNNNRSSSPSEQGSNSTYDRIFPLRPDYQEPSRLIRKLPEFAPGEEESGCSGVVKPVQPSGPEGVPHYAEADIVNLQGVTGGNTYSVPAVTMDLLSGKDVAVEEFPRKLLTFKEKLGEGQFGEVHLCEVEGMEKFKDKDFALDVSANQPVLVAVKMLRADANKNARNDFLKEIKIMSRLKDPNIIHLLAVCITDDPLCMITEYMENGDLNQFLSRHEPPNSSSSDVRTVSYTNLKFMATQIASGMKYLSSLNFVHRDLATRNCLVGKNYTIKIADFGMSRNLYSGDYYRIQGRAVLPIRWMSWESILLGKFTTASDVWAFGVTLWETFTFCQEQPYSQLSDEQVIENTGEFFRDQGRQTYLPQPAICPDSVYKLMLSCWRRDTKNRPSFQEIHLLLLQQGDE
The settings on record: at 1 µM.

In assay [17] the target is T3, Discoidin domain-containing receptor 2 (Homo sapiens). The settings on record: at 10 µM.
Assay [18] concerns the target T4, Myotonin-protein kinase (Homo sapiens) (UniProt Q09013).
T4 sequence (whole entry): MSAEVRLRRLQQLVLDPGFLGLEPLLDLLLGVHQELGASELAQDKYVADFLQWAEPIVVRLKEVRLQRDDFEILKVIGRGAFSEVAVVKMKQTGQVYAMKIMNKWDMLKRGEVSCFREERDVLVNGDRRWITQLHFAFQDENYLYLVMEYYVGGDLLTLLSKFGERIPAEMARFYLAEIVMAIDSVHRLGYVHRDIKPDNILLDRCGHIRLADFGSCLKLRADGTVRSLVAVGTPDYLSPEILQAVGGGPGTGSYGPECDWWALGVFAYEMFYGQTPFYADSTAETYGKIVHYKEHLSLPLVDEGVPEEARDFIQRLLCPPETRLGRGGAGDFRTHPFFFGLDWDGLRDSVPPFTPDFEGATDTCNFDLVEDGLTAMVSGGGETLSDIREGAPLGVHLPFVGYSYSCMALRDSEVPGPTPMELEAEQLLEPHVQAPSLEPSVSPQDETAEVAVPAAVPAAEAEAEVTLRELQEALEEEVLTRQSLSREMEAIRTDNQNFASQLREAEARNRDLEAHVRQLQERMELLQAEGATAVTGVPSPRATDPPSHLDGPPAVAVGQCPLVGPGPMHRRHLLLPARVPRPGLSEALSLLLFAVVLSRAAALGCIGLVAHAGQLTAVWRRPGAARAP
The settings on record: at 1 µM.

Assay [19] deals with T4, Myotonin-protein kinase (Homo sapiens). The settings on record: at 10 µM.
Assay [20] concerns the target T5, Serine/threonine-protein kinase 17A (Homo sapiens) (UniProt Q9UEE5).
T5 sequence (whole entry): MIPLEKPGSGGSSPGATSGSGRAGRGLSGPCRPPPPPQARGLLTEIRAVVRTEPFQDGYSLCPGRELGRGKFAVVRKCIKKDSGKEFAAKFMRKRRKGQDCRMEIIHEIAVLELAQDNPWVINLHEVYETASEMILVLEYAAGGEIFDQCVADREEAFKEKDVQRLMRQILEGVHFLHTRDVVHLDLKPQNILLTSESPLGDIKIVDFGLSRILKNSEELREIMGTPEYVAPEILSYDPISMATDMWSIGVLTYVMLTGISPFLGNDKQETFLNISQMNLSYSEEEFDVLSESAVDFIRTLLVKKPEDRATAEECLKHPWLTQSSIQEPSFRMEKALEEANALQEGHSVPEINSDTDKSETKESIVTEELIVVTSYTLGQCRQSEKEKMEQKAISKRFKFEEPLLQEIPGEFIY
The settings on record: at 1 µM.

Chain of Calcium/calmodulin-dependent protein kinase type II subunit gamma (Homo sapiens) (Q13555 whole entry): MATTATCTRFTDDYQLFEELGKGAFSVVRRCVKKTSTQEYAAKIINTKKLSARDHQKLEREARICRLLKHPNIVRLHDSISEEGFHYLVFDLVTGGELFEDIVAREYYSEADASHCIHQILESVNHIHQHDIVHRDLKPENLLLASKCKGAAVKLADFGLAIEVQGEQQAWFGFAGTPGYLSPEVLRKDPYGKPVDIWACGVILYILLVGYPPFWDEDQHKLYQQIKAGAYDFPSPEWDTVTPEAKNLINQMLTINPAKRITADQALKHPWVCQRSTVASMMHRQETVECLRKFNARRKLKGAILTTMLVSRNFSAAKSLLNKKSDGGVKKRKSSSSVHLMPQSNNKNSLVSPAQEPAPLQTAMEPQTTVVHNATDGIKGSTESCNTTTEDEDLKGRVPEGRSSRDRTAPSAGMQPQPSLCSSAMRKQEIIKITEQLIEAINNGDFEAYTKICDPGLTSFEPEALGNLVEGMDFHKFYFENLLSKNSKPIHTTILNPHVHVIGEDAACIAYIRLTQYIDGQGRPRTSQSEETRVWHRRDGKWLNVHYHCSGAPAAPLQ
Chain of Calcium/calmodulin-dependent protein kinase type II subunit delta (Homo sapiens) (Q13557 whole entry): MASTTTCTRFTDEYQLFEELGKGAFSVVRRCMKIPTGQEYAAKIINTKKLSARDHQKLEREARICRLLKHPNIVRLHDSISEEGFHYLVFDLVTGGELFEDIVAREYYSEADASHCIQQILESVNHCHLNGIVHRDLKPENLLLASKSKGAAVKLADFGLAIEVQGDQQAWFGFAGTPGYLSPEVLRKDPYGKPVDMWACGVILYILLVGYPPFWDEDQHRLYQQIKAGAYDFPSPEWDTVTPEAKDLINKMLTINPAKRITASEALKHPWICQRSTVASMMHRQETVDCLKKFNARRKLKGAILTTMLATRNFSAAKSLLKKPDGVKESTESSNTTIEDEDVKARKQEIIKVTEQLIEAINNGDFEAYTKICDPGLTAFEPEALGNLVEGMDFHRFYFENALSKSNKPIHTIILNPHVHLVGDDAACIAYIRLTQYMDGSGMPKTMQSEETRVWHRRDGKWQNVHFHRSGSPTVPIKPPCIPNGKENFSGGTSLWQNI
Chain of Death-associated protein kinase 2 (Homo sapiens) (Q9UIK4 whole entry, looked up): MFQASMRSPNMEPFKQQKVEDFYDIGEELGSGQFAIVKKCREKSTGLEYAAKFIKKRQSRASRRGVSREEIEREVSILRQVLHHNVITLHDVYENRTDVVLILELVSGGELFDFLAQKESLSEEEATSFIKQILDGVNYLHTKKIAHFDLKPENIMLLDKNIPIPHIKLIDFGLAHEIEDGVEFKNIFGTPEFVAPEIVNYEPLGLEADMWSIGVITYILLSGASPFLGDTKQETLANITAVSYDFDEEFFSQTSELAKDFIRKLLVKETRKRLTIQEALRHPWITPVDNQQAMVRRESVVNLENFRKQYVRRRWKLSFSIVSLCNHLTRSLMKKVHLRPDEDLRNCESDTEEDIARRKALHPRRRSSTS
Chain of Calcium/calmodulin-dependent protein kinase type 1 (Homo sapiens) (Q14012 whole entry, looked up): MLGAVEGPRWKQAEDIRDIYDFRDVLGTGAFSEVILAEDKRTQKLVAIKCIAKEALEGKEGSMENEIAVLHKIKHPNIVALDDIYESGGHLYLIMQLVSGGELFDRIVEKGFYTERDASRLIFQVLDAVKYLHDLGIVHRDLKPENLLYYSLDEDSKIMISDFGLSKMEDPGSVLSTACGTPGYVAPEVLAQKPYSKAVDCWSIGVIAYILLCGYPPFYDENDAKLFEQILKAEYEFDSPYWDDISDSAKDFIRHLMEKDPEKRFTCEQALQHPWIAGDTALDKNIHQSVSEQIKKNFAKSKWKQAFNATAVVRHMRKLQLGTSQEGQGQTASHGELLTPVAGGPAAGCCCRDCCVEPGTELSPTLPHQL

With `CC[n+]1c(/C=C/N(C)c2ccccc2)n(-c2ccccc2)c2ccc(-c3nc4ccccc4s3)cc21`, the residual activity (as a rule, the signal under treatment as a percentage of the control signal) stood at 107% in assay [1]; 26% in assay [2]; 93% in assay [3]; 38% in assay [4]; 113% in [5]; 99% in assay [6]. For the same compound, the residual activity was determined as 109% in [7]; 78% in assay [8]; 124% in assay [9]; 95% in [10]; 51% in assay [11]; 100% in assay [12]. In addition, the residual activity came to 99% in assay [13]; 110% in [14]; 102% in assay [15]; 116% in assay [16]; 88% in assay [17]; 120% in [18]. In addition, the values for the residual activity in assay [19] and in [20] were 121% and 119%, respectively.

With `O=C1NC(=O)c2cc(Nc3ccc(F)cc3)c(Nc3ccc(F)cc3)cc21`, the residual activity was 109% in assay [1]; 71% in assay [2]; 85% in assay [3]; 50% in [4]; 111% in assay [5]; 102% in [6]. For the same compound, the residual activity in [7] turned out to be 110%; in assay [8], 88%; in assay [9], 119%; in assay [10] it was 66%; in assay [11] it was 76%; in [12], 77%. Moreover, the residual activity in assay [13] amounted to 84%; in assay [14] it was 76%; in assay [15], 89%; in assay [16] it was 92%; in assay [17] it was 51%; in [18], 125%. Moreover, the residual activity was 129% in assay [19] and 105% in assay [20].

Consider `Cn1nc2c3c(cccc31)C(=O)c1ccccc1-2`, for which the residual activity in [1] is 75%; in assay [2] it was 74%; in assay [3], 77%; in assay [4] it was 67%; in [5] it was 87%; in assay [6], 37%. For the same compound, the residual activity was 85% in assay [7]; 36% in assay [8]; 96% in [9]; 62% in assay [10]; 77% in assay [11]; 93% in [12]. Further, the residual activity came out at 76% in [13]; 75% in [14]; 89% in assay [15]; 100% in assay [16]; 104% in assay [17]; 127% in assay [18]. Further, the values for the residual activity in assay [19] and in [20] were 84% and 50%, respectively.

For `Cn1cc(/C=C2\C(=O)Nc3ccc(S(N)(=O)=O)cc32)c2ccccc21`, the residual activity is 54% in [1]; 12% in assay [2]; 65% in [3]; 58% in assay [4]; 23% in [5]; -1% in assay [6]. Moreover, the residual activity in assay [7] is 23%; in assay [8] it was 7%; in [9], 120%; in [10], 62%; in [11], 85%; in assay [12], 92%. In addition, the residual activity in assay [13] was 94%; in [14] it was 97%; in assay [15], 77%; in assay [16], 94%; in [17], 99%; in [18], 80%. For the same compound, the residual activity in [19] amounted to 120%; in assay [20], 22%.

Turning to `Nc1ccc2ncnc(NCCc3ccc(Oc4ccccc4)cc3)c2c1`, the residual activity in [1] is 107%; in assay [2], 87%; in [3], 72%; in [4], 43%; in [5] it was 24%; in assay [6], 11%. The residual activity is 31% in assay [7]; 14% in assay [8]; 108% in assay [9]; 106% in assay [10]; 75% in assay [11]; 105% in assay [12]. For the same compound, the residual activity stood at 100% in [13]; 110% in assay [14]; 87% in assay [15]; 91% in assay [16]; 90% in assay [17]; 98% in assay [18]. The residual activity in assay [19] came to 86%; in assay [20], 62%.

With `Nc1n[nH]c2nnc(-c3c(-c4ccccc4)nn4ccccc34)cc12`, the residual activity in [1] stood at 101%; in assay [2], 79%; in assay [3] it was 93%; in assay [4], 80%; in assay [5], 103%; in [6], 92%. Besides, the residual activity in [7] came to 94%; in assay [8] it was 93%; in assay [9], 95%; in assay [10], 64%; in [11], 88%; in assay [12], 95%. The residual activity came to 99% in assay [13]; 128% in [14]; 75% in assay [15]; 94% in assay [16]; 74% in assay [17]; 92% in assay [18]. The residual activity in assay [19] is 75%; in [20] it was 83%.

Take `Oc1n[nH]c2nnc(-c3c(-c4ccccc4)nn4ccccc34)cc12`: the residual activity stood at 92% in assay [1]; 79% in assay [2]; 91% in assay [3]; 80% in assay [4]; 90% in [5]; 78% in assay [6]. The residual activity in [7] was 87%; in [8], 82%; in assay [9], 105%; in assay [10], 96%; in assay [11], 39%; in assay [12] it was 62%. Further, the residual activity is 43% in assay [13]; 85% in assay [14]; 92% in [15]; 92% in assay [16]; 95% in assay [17]; 69% in [18]. The figures for the residual activity in [19] and in [20] were 83% and 78%, respectively.
